Composite z-score and z-score data for 13 compounds are collected here from PubChem BioAssay.

The nature of assay [1]: small molecules captured by biotinylated probe aFSTL3 – biochemical, small-molecule microarray, fluorescence 635/667, stem cell growth factor project, primary screen (AID 1064).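 Note: measures binding of the biotinylated anti-FSTL3 antibody to printed compounds.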 Conditions: higher = more signal.
A short description of assay [2]: binders from COS7 lysate, DM2A8 probe, primary screen, torsin A project, cell lysate, small-molecule microarray, fluorescence 635/667 (AID 1065). Conditions: higher = more signal, COS7 lysate expressing mutant human TOR1A.
Assay [3] is described as follows: small molecules captured by biotinylated probe aFGF2 – biochemical, small-molecule microarray, fluorescence 635/667, stem cell growth factor project, primary screen (AID 1067).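 Note: measures binding of biotinylated aFGF2 protein to printed compounds on slides; z-score merges feature fluorescence and signal-to-noise across triplicate slides.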 Conditions: higher = more signal.
Assay [4] can be described thus: small molecules captured by biotinylated probe aFGF10 – biochemical, small-molecule microarray, fluorescence 635/667, stem cell growth factor project, primary screen (AID 1071).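 Note: score merges 667 nm spot intensity and signal to noise from triplicate slides.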 Conditions: higher = more signal.
Assay [5] has as its target Neurogenic locus notch homolog protein 2 (Homo sapiens) (UniProt Q04721). Kind of assay: small molecules binding Notch2 protein – biochemical, small-molecule microarray, 635 nm fluorescence, stem cell growth factors, primary screen (AID 1073). Conditions: higher = more signal.
Assay [6] addresses Pro-neuregulin-1, membrane-bound isoform (Homo sapiens) (UniProt Q02297). Kind of assay: small molecules binding neuregulin-1 protein – biochemical, small-molecule microarray, fluorescence 635/667, psychiatric disease protein project, primary screen (AID 1075).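 Note: score combines 667 nm spot fluorescence with signal to noise.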 Conditions: NRG1 binding, 635 nm fluorescence, higher = more signal.
Assay [7] relates to Neuregulin-1 EGF-like domain. Description: small molecules binding NRG1 EGF domain – biochemical, small-molecule microarray, 635 nm fluorescence, primary screen (AID 1081).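 Note: binding of the protein to compounds printed on small-molecule microarray slides.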 Conditions: higher = more signal.
Assay [8] can be described thus: FRG1 expression reporter modulators in myotubes – cell-based, C2C12 myotubes, firefly/Renilla luciferase, luminescence, FRG1 inhibition for FSHD, primary screen (AID 1084). Conditions: FRG1 promoter luciferase, higher = more signal, called active from +8 up or from −8 down.
The nature of assay [9]: small molecules captured by biotinylated probe aFST – biochemical, small-molecule microarray, fluorescence 635/667, stem cell growth factor project, primary screen (AID 1086).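 Note: score merges 667 nm fluorescence with signal-to-noise of each printed compound spot.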 To be noted: higher = more signal.
The nature of assay [10]: binders of probe aHhip on microarray, primary screen, stem cell growth factor project, biochemical, small-molecule microarray, fluorescence 635/667 (AID 1087).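 Note: score merges spot fluorescence at 667nm with spot signal to noise ratio.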 Conditions: higher = more signal.

The source made the active and inactive calls.

Sequence of Neurogenic locus notch homolog protein 2 (Homo sapiens) (Q04721 whole entry, looked up, canonical isoform): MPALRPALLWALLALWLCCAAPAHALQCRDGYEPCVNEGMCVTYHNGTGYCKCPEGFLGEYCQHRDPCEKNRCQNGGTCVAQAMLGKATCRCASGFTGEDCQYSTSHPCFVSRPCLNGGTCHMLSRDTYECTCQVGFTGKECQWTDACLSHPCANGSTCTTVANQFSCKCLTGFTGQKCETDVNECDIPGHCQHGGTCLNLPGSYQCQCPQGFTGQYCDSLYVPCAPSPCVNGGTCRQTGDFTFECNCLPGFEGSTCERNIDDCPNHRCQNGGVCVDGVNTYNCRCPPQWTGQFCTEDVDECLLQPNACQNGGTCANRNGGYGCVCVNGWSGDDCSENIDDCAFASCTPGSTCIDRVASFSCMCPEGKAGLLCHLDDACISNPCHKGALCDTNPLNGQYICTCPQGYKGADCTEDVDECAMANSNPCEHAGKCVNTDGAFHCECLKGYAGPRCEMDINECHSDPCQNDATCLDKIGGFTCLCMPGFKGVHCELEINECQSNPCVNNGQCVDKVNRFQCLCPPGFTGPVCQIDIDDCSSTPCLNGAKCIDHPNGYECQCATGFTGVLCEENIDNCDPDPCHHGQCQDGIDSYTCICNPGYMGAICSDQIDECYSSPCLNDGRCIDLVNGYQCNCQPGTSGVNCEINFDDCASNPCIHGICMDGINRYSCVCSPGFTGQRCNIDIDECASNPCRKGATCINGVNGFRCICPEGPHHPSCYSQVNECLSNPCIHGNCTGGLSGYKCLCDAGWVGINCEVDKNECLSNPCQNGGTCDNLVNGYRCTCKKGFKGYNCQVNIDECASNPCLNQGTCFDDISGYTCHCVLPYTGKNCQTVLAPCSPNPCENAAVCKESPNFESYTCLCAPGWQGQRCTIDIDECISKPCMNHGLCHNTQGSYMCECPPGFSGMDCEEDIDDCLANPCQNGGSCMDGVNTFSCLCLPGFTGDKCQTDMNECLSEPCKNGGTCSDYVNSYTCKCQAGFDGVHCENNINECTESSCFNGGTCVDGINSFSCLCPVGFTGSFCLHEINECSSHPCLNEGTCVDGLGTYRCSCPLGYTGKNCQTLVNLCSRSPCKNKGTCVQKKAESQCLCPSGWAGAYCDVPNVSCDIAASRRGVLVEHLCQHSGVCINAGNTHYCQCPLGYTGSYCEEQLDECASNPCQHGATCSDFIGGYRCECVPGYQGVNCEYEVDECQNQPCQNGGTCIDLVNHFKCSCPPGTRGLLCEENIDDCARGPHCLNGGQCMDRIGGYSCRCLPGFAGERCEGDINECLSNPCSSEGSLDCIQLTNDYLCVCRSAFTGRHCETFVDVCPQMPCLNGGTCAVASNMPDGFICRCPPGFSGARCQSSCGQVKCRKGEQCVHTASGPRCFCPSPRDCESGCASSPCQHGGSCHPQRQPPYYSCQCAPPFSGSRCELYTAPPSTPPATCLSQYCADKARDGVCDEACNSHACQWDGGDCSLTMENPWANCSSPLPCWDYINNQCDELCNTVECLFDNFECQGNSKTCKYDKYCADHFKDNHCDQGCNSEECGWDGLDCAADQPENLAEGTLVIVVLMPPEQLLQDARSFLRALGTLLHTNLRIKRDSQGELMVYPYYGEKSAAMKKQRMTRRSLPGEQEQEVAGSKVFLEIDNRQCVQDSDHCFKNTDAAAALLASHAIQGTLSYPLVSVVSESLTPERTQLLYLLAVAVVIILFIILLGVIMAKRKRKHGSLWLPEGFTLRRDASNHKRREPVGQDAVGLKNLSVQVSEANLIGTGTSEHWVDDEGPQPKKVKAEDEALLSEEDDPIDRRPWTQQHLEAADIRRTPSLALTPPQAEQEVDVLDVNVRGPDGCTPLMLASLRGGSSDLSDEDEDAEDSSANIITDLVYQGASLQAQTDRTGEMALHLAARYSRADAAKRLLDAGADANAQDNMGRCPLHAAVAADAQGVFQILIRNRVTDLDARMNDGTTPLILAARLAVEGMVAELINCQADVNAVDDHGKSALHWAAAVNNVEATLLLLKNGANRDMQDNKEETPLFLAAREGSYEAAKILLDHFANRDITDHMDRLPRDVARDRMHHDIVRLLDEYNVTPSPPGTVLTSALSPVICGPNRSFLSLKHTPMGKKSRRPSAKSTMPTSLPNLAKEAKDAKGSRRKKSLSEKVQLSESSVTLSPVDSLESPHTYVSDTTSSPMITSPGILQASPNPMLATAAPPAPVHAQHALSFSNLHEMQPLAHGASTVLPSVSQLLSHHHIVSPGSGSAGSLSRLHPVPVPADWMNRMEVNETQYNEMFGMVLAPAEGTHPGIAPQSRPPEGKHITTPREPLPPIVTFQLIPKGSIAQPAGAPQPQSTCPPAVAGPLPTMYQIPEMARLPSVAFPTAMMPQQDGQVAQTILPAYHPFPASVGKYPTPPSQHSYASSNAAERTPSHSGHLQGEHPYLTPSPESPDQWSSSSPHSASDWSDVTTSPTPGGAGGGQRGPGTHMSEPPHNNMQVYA
Sequence of Pro-neuregulin-1, membrane-bound isoform (Homo sapiens) (Q02297 whole entry, looked up, the tested form may be a part, canonical isoform): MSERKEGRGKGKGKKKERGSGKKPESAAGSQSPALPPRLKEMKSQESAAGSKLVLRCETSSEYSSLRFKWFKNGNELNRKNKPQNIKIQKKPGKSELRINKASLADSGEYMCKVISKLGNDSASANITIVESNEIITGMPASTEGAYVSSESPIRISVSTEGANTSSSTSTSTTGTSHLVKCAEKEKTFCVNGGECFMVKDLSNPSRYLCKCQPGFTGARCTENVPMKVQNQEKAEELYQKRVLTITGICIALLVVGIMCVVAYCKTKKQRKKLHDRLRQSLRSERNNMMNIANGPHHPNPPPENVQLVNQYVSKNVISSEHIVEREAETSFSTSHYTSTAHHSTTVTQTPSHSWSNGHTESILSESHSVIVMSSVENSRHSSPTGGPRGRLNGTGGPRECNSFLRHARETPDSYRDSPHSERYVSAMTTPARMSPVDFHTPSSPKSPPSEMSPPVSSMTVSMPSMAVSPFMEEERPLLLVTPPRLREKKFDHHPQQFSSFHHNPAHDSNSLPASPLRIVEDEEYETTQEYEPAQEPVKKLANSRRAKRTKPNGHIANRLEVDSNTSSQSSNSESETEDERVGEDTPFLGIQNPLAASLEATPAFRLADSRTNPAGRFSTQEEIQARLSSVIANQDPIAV

Turning to `C[C@@H]1CC[C@H]2C(=O)O[C@H](COc3ccc(C(C)(C)C)cc3)CN2[C@H]1c1ccc(Br)cc1`, the composite z-score is -0.417 in assay [1]; -0.16 in assay [2]; -0.026 in [3]; -0.0359 in assay [4]; 0.111 in [5]; 0.536 in [6]. Besides, the composite z-score in [7] is -0.414; in [9], -0.0273; in [10], -0.0296. Further, the z-score in assay [8] is 0.414 (inactive).
As for `COc1ccccc1CN1C(=O)c2ccccc2[C@@]2(Cc3ccccc3N(C(C)C)C2=O)[C@@H]1c1ccc(CO)cc1`, the composite z-score in assay [1] is -0.111; in assay [2], -0.336; in assay [3], -0.186; in assay [4], -0.689; in [5], -0.294; in [6], -0.0492. In addition, the composite z-score in assay [7] was -0.723; in assay [9], 0.351; in [10] it was -0.374. Further, in [8], the z-score is -2.45 (inactive).
For the compound `COC(=O)[C@@H]1CC[C@H](C)[C@@H](c2ccc(C)cc2)N1C(=O)c1ccc(C=NOC[C@@H](O)COCc2ccco2)cc1`, the composite z-score is 0.852 in assay [1]; 0.239 in assay [2]; -0.226 in assay [3]; -0.58 in assay [4]; -1.83 in [5]; -0.96 in [6]. Besides, the composite z-score in assay [7] is -1.04; in [9] it was -0.72; in assay [10], -0.137. Also, in [8], the z-score was 0.495 (inactive).
`CCc1cccc(NC(=O)O[C@H]2[C@H](OC(=O)Nc3ccc4c(c3)OCO4)[C@@H](OC(=O)Nc3ccc4c(c3)OCO4)[C@@H](OC)O[C@@H]2CO)c1`: the composite z-score is -0.263 in assay [1]; 1.45 in assay [2]; 0.225 in [3]; 1 in assay [4]; 1.49 in assay [5]; -0.396 in assay [6]. The composite z-score was 1.25 in [7], 0.507 in assay [9] and -0.15 in assay [10]. Besides, in assay [8], the z-score is 8.02 (active).
On to `O=C1[C@H]2[C@H]3[C@H](O)[C@H](O)CC(=NO[C@@H]4O[C@H](CO)[C@@H](O)[C@H](O)[C@H]4O)[C@@H]3CC[C@H]2C(=O)N1Cc1ccccc1`, for which the composite z-score in [1] is -0.466; in [2], 1.08; in assay [3] it was -0.074; in [4], 0.312; in assay [5] it was 0.595; in assay [6] it was -0.516. The figures for the composite z-score in assay [7], in assay [9] and in assay [10] were -0.9, 0.756 and -0.0994, respectively. Moreover, in assay [8], the z-score is -0.7 (inactive).
Consider `CC(=O)C[C@H](O)[C@@H](NC(=O)OC(C)(C)C)C(C)C`, for which the composite z-score in [1] was -0.475; in assay [2], -0.627; in assay [3], -0.129; in assay [4] it was -0.328; in assay [5] it was -0.453; in assay [6], -0.759. Moreover, the composite z-score is -0.996 in [7], -0.126 in assay [9] and -0.0668 in assay [10]. Further, in assay [8], the z-score was 0.178 (inactive).
Consider `N#Cc1ccc(NN2C(C(O)c3cc(C(F)(F)F)cc(C(F)(F)F)c3)C=CC3C(=O)N(c4ccccc4)C(=O)C32)cc1` (stereo not given), for which the composite z-score in assay [1] was determined as 0.0678; in assay [2], 0.517; in assay [3] it was 0.116; in assay [4], 0.668; in assay [5], 1.27; in assay [6], 1.97. The composite z-score is 1.22 in assay [7], 0.785 in [9] and 0.357 in assay [10]. The z-score in assay [8] was 0.474 (inactive).
On to `CCOC(=O)[C@H](Cc1ccccc1)NC(=O)CCC1CC(OC(=O)NCc2ccc3c(c2)OCO3)CC2(CCCC(COC(=O)NCc3cccc(C(F)(F)F)c3)O2)O1` (stereo not given in full), for which the composite z-score in [1] is -0.353; in assay [2], 0.226; in assay [3] it was -0.0985; in [4], 0.0907; in assay [5], 0.981; in assay [6], 0.0527. In addition, the composite z-score in assay [7] is 0.481; in assay [9], 0.348; in assay [10], -0.0645. Further, in assay [8], the z-score is -0.0878 (inactive).
Turning to `CCOC(=O)CCN1C(=O)[C@H]2[C@H]3[C@H](O)[C@H](O)CC(=NNC(=O)OCc4ccc(OC)cc4)[C@@H]3CC[C@H]2C1=O`, the composite z-score is -0.468 in assay [1]; 0.336 in assay [2]; -0.15 in assay [3]; 0.0569 in assay [4]; 0.0846 in [5]; 0.863 in assay [6]. Besides, the composite z-score in assay [7] came to 0.574; in assay [9] it was 0.15; in [10], 0.251. In assay [8], the z-score was 0.455 (inactive).
With `O=C1c2ccccc2[C@@]2(Cc3ccccc3N(C3CC3)C2=O)[C@H](c2ccc(CO)cc2)N1Cc1ccccc1C(F)(F)F`, the composite z-score is 0.748 in assay [1]; -0.686 in assay [2]; -0.0507 in assay [3]; 0.157 in [4]; -1.11 in assay [5]; 0.809 in assay [6]. For the same compound, the values for the composite z-score in assay [7], in [9] and in [10] were -0.0465, -0.0438 and 0.151, respectively. In addition, in [8], the z-score was -0.455 (inactive).
On to `C[C@@H]1C=CCC(=O)OC[C@H](C)C(=O)N2CCC[C@H]2C(=O)OC1`, for which the composite z-score was -0.586 in assay [1]; 2.45 in assay [2]; -0.178 in assay [3]; 0.349 in assay [4]; 0.285 in assay [5]; -0.824 in assay [6]. The composite z-score was 1.04 in assay [7], 0.165 in [9] and -0.0296 in [10]. Further, in assay [8], the z-score is 0.465 (inactive).
Consider `CC(C)=CCCC(C)=CCON=C1C[C@@H](O)[C@@H](O)[C@@H]2[C@@H]3C(=O)N(C[C@@H]4CCCO4)C(=O)[C@@H]3CC[C@@H]12`, for which the composite z-score in [1] was -0.518; in assay [2] it was 1; in assay [3] it was -0.134; in assay [4], 0.84; in assay [5], 0.449; in assay [6] it was 0.614. For the same compound, the figures for the composite z-score in assay [7], in assay [9] and in assay [10] were 1.08, 0.28 and 0.0749, respectively. The z-score in assay [8] was -0.24 (inactive).
As to `CC(C)NC(=O)[C@@]1(c2ccc([N+](=O)[O-])cc2)CC(=O)N(CC23CC4CC(CC(C4)C2)C3)[C@@H]1c1ccc(CO)cc1I`, the composite z-score worked out at 0.765 in assay [1]; 0.0289 in assay [2]; 0.11 in [3]; 0.252 in [4]; 0.931 in assay [5]; 0.607 in assay [6]. Moreover, the composite z-score in assay [7] was 0.964; in assay [9], 0.481; in assay [10], -0.0645. For the same compound, in assay [8], the z-score was -3.71 (inactive).
